In the library only some 2.3% were active in any assay of this set; here they are far more common.
PK Bst: modulators of Bacillus stearothermophilus pyruvate kinase | purified pyruvate kinase, luminescence ATP production; ribose 5-phosphate activator present at AC10 | Potency, µM | 1.2% of 51,000 active; in the data active means potency below about 11 µM; inconclusive means mostly about 12 µM to 25 µM;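 the screen sought inhibitors and activators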;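 further: scaled between full activation by ribose 5 phosphate and full inhibition by luteolin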
GBA activity: modulators of human glucocerebrosidase; AID 360; purified enzyme, resorufin glucoside fluorescence (screen aimed at inhibitors), 20 min; P04062; 1.1% of 48,000 active; Potency, µM; in the data active means potency below about 15 µM; inconclusive means mostly about 16 µM to 33 µM;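 further: the screen sought inhibitors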
Target sequence (P04062 whole entry, looked up): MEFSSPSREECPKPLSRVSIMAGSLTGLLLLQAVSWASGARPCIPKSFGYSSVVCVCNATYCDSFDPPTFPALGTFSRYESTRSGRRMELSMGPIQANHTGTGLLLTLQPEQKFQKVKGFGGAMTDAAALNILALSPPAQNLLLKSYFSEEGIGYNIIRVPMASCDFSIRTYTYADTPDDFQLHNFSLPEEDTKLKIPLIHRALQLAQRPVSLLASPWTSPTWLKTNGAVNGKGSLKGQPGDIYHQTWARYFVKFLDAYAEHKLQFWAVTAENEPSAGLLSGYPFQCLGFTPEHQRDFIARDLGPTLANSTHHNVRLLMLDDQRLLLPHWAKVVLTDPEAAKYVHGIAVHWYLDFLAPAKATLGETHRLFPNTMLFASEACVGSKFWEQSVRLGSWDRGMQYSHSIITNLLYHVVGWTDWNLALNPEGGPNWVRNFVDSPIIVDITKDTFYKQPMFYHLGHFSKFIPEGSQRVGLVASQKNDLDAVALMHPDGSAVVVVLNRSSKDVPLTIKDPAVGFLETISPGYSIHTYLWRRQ
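Normal human glucocerebrosidase (0.2 nM final) was assayed with resorufin β-D-glucopyranoside (30 uM final) in 50mM citric acid/KH2PO4, 10mM sodium taurocholate, 0.01% tween-20, pH 5.9. Compounds were titrated; fluorescence (Ex 548, Em 600) read after 20 min at RT.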
* = called active by the depositor; i = inactive; ? = inconclusive; / = no result shown. Potency means the concentration at half of the fitted maximal effect.

SMILES | PK Bst | GBA activity
CN(C(=O)C1CCN(S(=O)(=O)c2cccs2)CC1)C1CCCCC1 | >57 | 13*
CC(=O)Nc1cccc(-c2nnc(-c3ccccc3)o2)c1 | ? | 14*
COc1ccc(N(CC(=O)Nc2ccc3c(c2)OCCO3)S(=O)(=O)c2c(C)noc2C)cc1 | >57 | 12*
CN1C(=S)SC(N(O)C(=O)NC2CCCCC2)C1(C)C (stereo not given) | >57 | >77
Cc1nnc(NCc2ccco2)c2ccccc12 | >57 | >77
CCOc1ccc(C(=O)Nc2c(C(N)=O)oc3ccccc23)cc1 | 4* | i
CCOc1ccc(OCc2cccc(C(=O)N3CCOCC3)c2)cc1 | 8.5* | >77
COCCn1c(C)cc(C(=O)COC(=O)c2n[nH]c3ccccc23)c1C | 1.4* | >77
CCOCC(=O)Nc1nc2ccc(C)cc2s1 | / | >77
Cc1ccc(-c2cn3nc(C)c(C)nc3n2)cc1 | 5.5* | >77
O=C(NCCCn1ccnc1)c1cc2c(s1)CCCCC2 | >57 | ?
CC(=O)NC12CC3CC(C1)CC(C(=O)OCC(=O)c1ccc4c(c1)OCCO4)(C3)C2 | 4.3* | >77
CN(C)CC(O)COc1cccc(OCC(O)CN(C)C)c1 (stereo not given) | >11 | /
CCOC(=O)C1=C(CSc2nc(C)ccc2C#N)OC(N)=C(C#N)C1c1cccc(OC)c1OC (stereo not given) | >57 | ?
CC1=C(C#N)C(c2cn(-c3ccccc3)nc2-c2cccs2)C(C#N)=C(C)N1 | >57 | i
Cc1cc(Nc2nc3c(c(=O)n(C)c(=O)n3C)n2C)n(-c2ccccc2)n1 | >57 | >77
COC(=O)c1ccc(C(=O)OC)c(NC(=O)c2cc3ccccc3o2)c1 | >11 | /
CCOC(=O)N1CCN(S(=O)(=O)c2cccc3ccc(C)nc23)CC1 | ? | >77
CCN(CC)CCCN1C(=O)C(O)=C(C(=O)c2cc3cccc(OC)c3o2)C1c1ccncc1 (stereo not given) | >57 | >77
Cc1ccc2nc(-c3ccccn3)oc2c1 | 6.9* | >77
Cc1cc(C(=O)CSc2nnc(Cc3ccccc3)o2)c(C)n1Cc1ccc2c(c1)OCO2 | >57 | 4*
c1cnc2c(SCc3ccc(-c4nnco4)cc3)cccc2c1 | 2.4* | >77
O=C(COc1ccccc1)Nc1ccc(-c2nnc(-c3ccco3)o2)cc1 | >26 | /
O=C(O)CSc1nnc(-c2ccccc2)o1 | >57 | >77
COc1ccc(Cn2c(C)nc3oc4cc(OC)ccc4c(=O)c3c2=O)cc1 | >57 | >77
SMILES | PK Bst | GBA activity
CCCOc1ccc(N2C(=O)CC(N3CCC(c4nncn4CC)CC3)C2=O)cc1 (stereo not given) | >57 | >77
O=C(c1cccs1)c1ccc(-c2cccs2)s1 | 6.3* | >77
CCOc1cccc2cc(-c3cn4cc(C)ccc4n3)c(=O)oc12 | 1.2* | >77
Cc1ccc(-c2nnn(CC(=O)Nc3ccccc3-c3ccccc3)n2)c(-n2cnnn2)c1 | >57 | >77
O=C(c1cc2ccccc2o1)N1CCN(c2ccccc2Cl)CC1 | i | >77
COc1cccc(-c2cc(C(F)(F)F)n3nc(N)nc3n2)c1 | >57 | >77
COc1cc(NC(=O)Nc2cccc(C(C)=O)c2)cc(OC)c1OC | >57 | >77
O=C(Nc1ccc(-c2cn3ccsc3n2)cc1)C1CC1 | 4.9* | i
CNC(=O)CSc1nnc(-c2cc3c(C)nn(-c4ccccc4)c3s2)n1C | >57 | >77
COc1cc(OC)cc(-c2nc(-c3ccccc3OC)no2)c1 | >57 | ?
C1=CC2CC1CC2CNCc1ccco1 (stereo not given) | >57 | >77
CCOc1ccc(C(C)=O)cc1COc1ccc(-n2cnnn2)cc1 | >11 | >77
O=C1CN2C(=Nc3ccc(Cl)cc3C2c2ccccc2)CN1 (stereo not given) | >57 | 1.3*
Cc1ccc(C(C(=O)NC2CCCC2)N(C(=O)c2csnn2)C2CCCC2)o1 (stereo not given) | >57 | >77
Cc1ccc(-c2cc(C(=O)N3CCN(c4ncccn4)CC3)c3ccccc3n2)cc1 | 4.3* | /
c1ccc(-c2cn3c4c(sc3n2)CCCC4)cc1 | 0.33* | /
COc1ccccc1N1CCN(c2ncnc3c2oc2ccccc23)CC1 | >57 | >77
O=c1c2cnn(-c3ccccc3Cl)c2ncn1Cc1cccnc1 | >57 | >77
COc1ccc(CC(=O)Nc2cccc(-c3nnc(-c4cccc(C)c4)o3)c2)cc1OC | / | 11*
COC(=O)c1ccc(=O)n(Cc2ccc3c(c2)OCO3)c1 | >26 | /
COc1ccc(-c2c3c(=O)n(C)c(=O)n(C)c3cn2-c2cc(OC)ccc2OC)cc1 | >57 | >77
CCOC(=O)c1csc(Nc2nc3ccc(F)cc3s2)n1 | 1.2* | >77
COc1ccccc1N1CCN(c2nc(-c3ccccc3)cc(C(F)(F)F)n2)CC1 | >57 | >77

Compound activity from PubChem.
